Compounds with a hit are over-represented: about 10% of the library has one in this group of screens.
G9a inh: blocks human histone lysine methyltransferase G9a; Q96KQ7; G9a H3K9 monomethylation, AlphaScreen, 2 h; Potency, µM (highest dose often 102 µM), for the others: at the highest dose activity, negative = inhibition, most hits filed as inhibitors; 8.8% of 350,000 active; AID 504332; also: potency is read from the fitted curve at half-maximal effect; % is scaled to controls: 0 for no effect and ±100 for the full control effect; nearly all actives have a fitted effect of over 75% in size
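Enzyme 20 nM + cpd, 15 min RT; add b-H3K9 pep 500 nM / SAM 20 uM; 2 h RT; anti-H3K9me1 Ab 0.5 ug/mL + SA donor / anti-rabbit acceptor beads 20 ug/mL each, 10 min; AlphaScreen read.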
Six1-Eya2 blk: blocks human Six1 binding to Eya2 | AlphaScreen GST-Six1/His-Eya2 binding, biochemical; stronger effect = lower value | activity change, % (test concentration not listed) | 0.56% of 360,000 active | AID 651725; in the data active = activity change below about -65%; inconclusive = mostly about -30% to -63%; also: % is scaled to controls: 0 for no effect and ±100 for the full control effect
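Six1/Eya2 binding was read as AlphaScreen signal after compounds were pinned into GST-Six1 plus His-tagged Eya2 (5X stock 250/500 nM) in pH 8.0 Tris/NaCl/TCEP buffer, beads added, then incubated 1 h, 37 C, dark.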
JMJD2A Tudor inh: inhibitors of human JMJD2A Tudor domain; O75164; AlphaScreen JMJD2A-Tudor / H3K4me3 peptide binding; 4.4% of 390,000 active; Potency, µM (top dose mostly 114 µM), inactives show at the highest dose activity change, negative = inhibition, most hits filed as inhibitors; also: potency is read from the fitted curve at half-maximal effect; % is scaled to controls: 0 for no effect and ±100 for the full control effect; nearly all actives have a fitted effect of over 50% in size
Target sequence (O75164 whole entry, looked up, the tested form may be a part): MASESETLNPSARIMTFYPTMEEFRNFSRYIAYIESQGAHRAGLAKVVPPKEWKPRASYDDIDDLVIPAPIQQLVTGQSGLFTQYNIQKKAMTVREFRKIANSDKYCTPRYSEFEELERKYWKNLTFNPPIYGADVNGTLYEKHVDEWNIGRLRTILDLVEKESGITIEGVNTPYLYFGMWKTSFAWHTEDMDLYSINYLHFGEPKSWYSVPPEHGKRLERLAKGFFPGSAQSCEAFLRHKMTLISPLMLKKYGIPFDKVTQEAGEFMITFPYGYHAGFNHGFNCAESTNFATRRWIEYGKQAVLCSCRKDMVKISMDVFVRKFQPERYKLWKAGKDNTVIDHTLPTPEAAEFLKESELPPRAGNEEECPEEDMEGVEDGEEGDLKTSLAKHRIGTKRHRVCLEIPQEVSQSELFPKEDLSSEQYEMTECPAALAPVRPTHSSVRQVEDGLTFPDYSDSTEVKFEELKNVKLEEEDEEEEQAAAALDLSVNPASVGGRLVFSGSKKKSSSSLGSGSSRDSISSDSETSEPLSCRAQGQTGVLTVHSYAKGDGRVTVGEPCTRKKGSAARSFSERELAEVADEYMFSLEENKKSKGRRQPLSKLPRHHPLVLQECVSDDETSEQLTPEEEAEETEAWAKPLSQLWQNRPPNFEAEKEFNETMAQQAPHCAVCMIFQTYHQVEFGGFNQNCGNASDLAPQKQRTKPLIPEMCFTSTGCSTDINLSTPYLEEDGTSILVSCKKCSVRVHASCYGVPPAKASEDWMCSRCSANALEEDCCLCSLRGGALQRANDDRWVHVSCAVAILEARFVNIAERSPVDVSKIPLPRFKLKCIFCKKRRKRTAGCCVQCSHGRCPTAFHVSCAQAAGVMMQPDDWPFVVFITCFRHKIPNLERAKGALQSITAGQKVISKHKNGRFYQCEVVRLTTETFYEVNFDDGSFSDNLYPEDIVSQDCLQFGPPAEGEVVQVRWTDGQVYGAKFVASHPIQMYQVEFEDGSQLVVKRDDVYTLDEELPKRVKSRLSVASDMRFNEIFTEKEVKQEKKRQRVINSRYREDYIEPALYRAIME
CtBP-E1A blk: CtBP/E1A binding inhibition. AlphaScreen GST-E1A/His-CtBP binding, 1536-well; stronger effect = lower value. activity change, % (concentration not given with the values). 0.49% of 340,000 active; in the data active = activity change below about -65%; inconclusive = mostly about -30% to -63%; also: % is scaled to controls: 0 for no effect and ±100 for the full control effect
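GST-E1A and His-tagged CtBP (125 nM each as 5X stock) were preincubated with pin-transferred compound for 2 h at 37 °C in the dark, then glutathione donor and nickel acceptor beads were added for 1 h before AlphaScreen reading.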
BAZ2B block: inhibitors of human BAZ2B bromodomain. Q9UIF8. AlphaScreen BAZ2B-H3K14Ac peptide displacement. Potency, µM (titrated, usually from 114 µM), for the others: top-dose activity change, negative = inhibition, actives largely listed as inhibitors. 4.4% of 360,000 active. AID 504333; also: potency is read from the fitted curve at half-maximal effect; % is scaled to controls: 0 for no effect and ±100 for the full control effect; nearly all actives have a fitted effect of over 60% in size
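AlphaScreen luminescence quantifies BAZ2B engagement of H3K14Ac peptide; the protein and biotinylated peptide are both at 50 nM final, buffer PBS pH 7.4 with 0.01% Tween-20, all steps at room temperature.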
HP1b binding inh: blocks HP1-beta chromodomain binding to methylated histone tails. P83916. AlphaScreen HP1-beta / biotin-H3K9me3 peptide binding. Potency, µM (doses to about 114 µM), without a hit: at the top dose activity change, negative = inhibition, hits mostly inhibitors. 0.56% of 390,000 active. AID 540317; also: potency is read from the fitted curve at half-maximal effect; nearly all actives have a fitted effect of over 70% in size
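AlphaScreen: HP1-beta (50 nM) preformed 30 min with biotin-H3(1-18)K9me3 peptide (50 nM) in PBS pH 7.4, 0.01% Tween-20. Compound added for 30 min at RT, then streptavidin donor/nickel chelate acceptor beads (10 ug/mL) for 30 min.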
Starred values were filed as active, the others as inactive; ? = inconclusive; . = no result given; [ ] = dose if it differs, or a comment. Unless noted, calls follow the shape of the dose curve; as a rule, active = well fitted inhibition curve with a large enough effect; inconclusive = small, poorly fitted or top-dose-only effect; inactive = no such curve, though single readings can be large or run the other way.

SMILES	G9a inh	Six1-Eya2 blk	JMJD2A Tudor inh	CtBP-E1A blk	BAZ2B block	HP1b binding inh
COC(=O)c1c(NC(=S)Nc2cc(OC)c(Cl)cc2OC)sc2c1CCCCC2	12.5%[59 µM]	-16.9	50.1µM*	-1.8	-10.6%	-37.9%
Cc1cc(C)cc(N2C(=O)CSC23C(=O)N(Cc2c(F)cccc2Cl)c2ccccc23)c1 (configuration not stated)	?	.	-29.1%	.	-2.1%[57.1 µM]	24.4%
Cc1ccc2c(c1)N/C(=C(\C=C(/Cl)[N+](=O)[O-])[N+](=O)[O-])N2	22.4µM*	.	.	.	-26.6%	.
COc1ccccc1NC(=O)CN1CCN(c2ccc(F)cc2)CC1	.	-4.3	?	0.1	.	3.4%
Cc1sc2nc(CC(=O)NN)[nH]c(=O)c2c1C	39.8µM*	-1.3	-10.0%	-17.6	0.2%	-9.2%
CCSc1nc2c(c(=O)[nH]c(=O)n2C)n1CC(O)COc1ccccc1C (configuration not stated)	15.8µM*	-0.1	-3.0%	2.8	-14.6%	-26.8%
COC(=O)c1ccn(-c2nc(-c3ccc(Cl)cc3)cc(C(F)(F)F)n2)n1	1.2%[59 µM]	.	3.4%	.	-9.0%	36.7%
COc1ccccc1N(C)S(=O)(=O)c1ccc(C(=O)Nc2ccc(N3CCOCC3)cc2)cc1	39.8µM*	-20.3	?	?	?	0.2%
Cn1c(=N)c(S(=O)(=O)c2ccccc2)cc2c(=O)n3ccccc3nc21	-9.7%[59 µM]	?	0.4%	-69.5*	1.8%	48.0%
N#Cc1ccc(C(=O)NN2C(=O)NC3(CCCCC3)C2=O)cc1	56.2µM*	11.1	-10.3%	-1.9	-5.4%	10.5%
Cc1cc(=O)n(CC(=O)NC(C)c2ccccc2)c2c1c(C)nn2-c1cccc(F)c1 (configuration not stated)	46.1%[59 µM]	.	-27.0%	.	4.2%	-33.7%
O=C(Nc1ccc(-c2nc3cc(NC(=O)c4ccc(Cl)cc4)ccc3o2)cc1)c1ccc(Cl)cc1	8.0%[59 µM]	.	-8.7%	.	0.6%	27.2%
Cc1ccsc1/C=N/Nc1ccc(F)cc1F	1.26µM*	-21.0	-33.6%	-12.2	?	-29.5%
Cc1cc(C)cc(OCC(=O)NNC(=S)NC(=O)C2CC2)c1	20µM*	-11.9	-33.8%	-14.5	4.2%	25.1%
CC(C)(C)c1ccc(NC(=O)C(=O)C2C(=O)Nc3ccccc32)cc1 (configuration not stated)	-6.9%	0.3	-14.3%	.	13.1%	35.4%
Cc1ccc(C(=O)N(Cc2ccc(N(C)C)cc2)CC2CCCO2)cc1 (configuration not stated)	12.6µM*	.	?	.	35.5µM*	-23.5%
C=C1c2ccccc2O[C@H](C(=O)OCC)[C@@H]1C1CCCCC1 (tested in a mixture with another compound)	68.4%	.	.	.	.	.
COc1cc(OC)cc(C(=O)NNc2nc3cc4c(cc3s2)OCO4)c1	?	-1.1	?	-0.3	?	17.4%
Cc1ccsc1/C=N/Nc1nc(=O)[nH]nc1C	4.0%	-83.3*	?	-94.0*	31.6µM*	30.2%
COc1ccc(OC)c(CNc2sc3c(c2C(=O)Nc2cc(OC)ccc2OC)CCCC3)c1	11.2µM*	.	?	.	22.4µM*	-21.0%
Nc1nc2c(s1)CCc1ccccc1-2	10µM*	-11.5	?	5.5	?	-30.6%
CCOc1cc(N2CCOCC2)c(OCC)cc1NC(=O)c1cc(-c2ccco2)nc2ccccc12	8.91µM*	-22.0	50.1µM*	5.7	.	?
Cc1ccc(NC(=O)c2cc(-c3ccco3)on2)cc1C	50.1µM*	1.7	-12.4%	6.0	?	10.9%
C[C@H](NC(=O)OC(C)(C)C)c1nnc(SCC(=O)c2ccc(Cl)cc2)o1	-39.0%	-1.0	-10.7%	0.6	-4.8%	25.7%
CN(C)CCCN(C(=O)c1ccc2c(c1)OCCO2)c1nc2ccccc2s1	-35.9%[59 µM]	.	-24.4%	.	-2.4%	22.4%[57 µM]
O=C(CSc1nc2ccsc2c(=O)n1Cc1ccccc1F)NCc1ccccc1	16.6%[59 µM]	.	-31.7%	.	0.4%	26.3%
Brc1ccc(CN2CCCCCC2)cc1	.	1.9	28.2µM*	3.7	.	?
NS(=O)(=O)c1ccc(NC(=O)CN2CCN(S(=O)(=O)c3cccs3)CC2)cc1	50.1µM*	2.6	-27.0%	3.4	-7.6%	5.2%

Bioassay records: PubChem, National Center for Advancing Translational Sciences (NCATS)
